Test results published in PubChem BioAssay (NCI).
The panel holds about 79,000 compounds, 15% with a hit somewhere; the sample as a whole holds those more often. Unmarked numbers belong to inactive results. Calls of active or inactive are those of the source. No stated cut-off is given here; in the data, active means growth inhibition above about 70%; inactive means the rest.

Assay: NCI Yeast Anticancer Drug Screen. Data for the mlh1 rad18 strain (AID 175)
Settings: S. cerevisiae mlh1 rad18 strain growth inhibition; at 50.0 µM; stronger effect = higher value
Procedure, shortened: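 Growth inhibition of the yeast strain was measured after compound exposure and expressed relative to vehicle-treated controls. The strain carries defined defects in DNA damage repair.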

**Q.** For `O=C(O)CC(C(=O)O)C1c2ccccc2-c2ccccc21` (stereo not given), which growth inhibition is on record?
**A.** 3.6%

**Q.** With `COc1ccc(C(=O)NNC(=O)c2ccccc2)cc1` as the compound, how does the growth inhibition read?
**A.** -14.2%

**Q.** Which growth inhibition does the source give for `Cc1cc(NCCN(C)C)nc(Nc2ccc(Cl)cc2)n1` here?
**A.** 54.8%

**Q.** Which growth inhibition does the source give for `O=C1CC2(C(=O)N1CN1CCOCC1)c1ccccc1-c1ccccc12` here?
**A.** -11.1%

**Q.** For `CCCCCN(C(=O)c1ccccc1C(=O)N(CCCCC)c1ccccc1)c1ccccc1`, which growth inhibition is on record?
**A.** 42%

**Q.** Which growth inhibition does the source give for `Brc1nccs1` here?
**A.** -27.1%

**Q.** Which growth inhibition does the source give for `COC(=O)N/N=C(\C)CC(=O)Nc1ccc(Cl)cc1` here?
**A.** -43.7%

**Q.** With `CCCCCCCCCC1OCCCO1` as the compound, how does the growth inhibition read?
**A.** -16.3%

**Q.** With `CC(=O)OC(C)C(O)C(O)C(/C=C/C1CC=CC(=O)O1)OC(C)=O` (stereo not given) as the compound, how does the growth inhibition read?
**A.** 11.8%

**Q.** With `O=C1C=Cn2cc(-c3ccccc3)c(-c3ccccc3)c21` as the compound, how does the growth inhibition read?
**A.** -9.2%

**Q.** With `CCOC(=O)CNC(=O)C(Cc1ccccc1)NC(=O)c1ccccc1NC(=O)c1ccccc1` (stereo not given) as the compound, how does the growth inhibition read?
**A.** 22.2%

**Q.** With `CN(C)c1ccc2c(c1)Cc1cc(NC(=O)CCC(=O)O)ccc1-2` as the compound, how does the growth inhibition read?
**A.** 14.3%

**Q.** With `CC(C)CCN(C(=O)CCl)c1ccccc1` as the compound, how does the growth inhibition read?
**A.** 63.8%

**Q.** Which growth inhibition does the source give for `CC=NC(C)(C)C` here?
**A.** -18.9%

**Q.** With `CC(=O)CCCCCCCCCCCCCC(C)=O` as the compound, how does the growth inhibition read?
**A.** -6%

**Q.** Which growth inhibition does the source give for `CNCC(OCCc1ccccc1)c1ccc(O)c(O)c1` (stereo not given) here?
**A.** 21.4%

**Q.** For `O=C(Nc1ccc(Cl)cc1C(=O)O)c1ccc([N+](=O)[O-])cc1`, which growth inhibition is on record?
**A.** 53.2%

**Q.** Which growth inhibition does the source give for `Nc1ccn(C2OC(COC(=O)C34CC5CC(CC(C5)C3)C4)C(O)C2O)c(=O)n1` (stereo not given) here?
**A.** 6.3%

**Q.** For `N#Cc1ccccc1N=Nc1nc(N)c(C(N)=O)[nH]1`, which growth inhibition is on record?
**A.** 10.2%

**Q.** Which growth inhibition does the source give for `CC(=O)OC(Cc1ccc2ccccc2n1)(C(F)(F)F)C(F)(F)F` here?
**A.** -24.5%

**Q.** With `O=C(Nc1ccccc1Cl)c1ccc([N+](=O)[O-])cc1` as the compound, how does the growth inhibition read?
**A.** 24.6%

**Q.** With `C=C(C)CNCCN` as the compound, how does the growth inhibition read?
**A.** 16.3%

**Q.** For `O=C1Cn2c(cc(=O)c3ccccc32)O1`, which growth inhibition is on record?
**A.** 14.8%

**Q.** For `O=C1CCCCCCCCCCC1`, which growth inhibition is on record?
**A.** 3.1%

**Q.** With `Cc1ccccc1-n1c(C)nc2cc(NC(N)=S)ccc2c1=O` as the compound, how does the growth inhibition read?
**A.** -17.7%

**Q.** Which growth inhibition does the source give for `CN(C)S(=O)(=O)c1nc2nc[nH]c(=O)c2[nH]1` here?
**A.** -22.9%

**Q.** Which growth inhibition does the source give for `Cc1cc(C)nc(C)c1.[Cl-].[Cl-].[Cl-].[Cl-].[Pt+2]` here?
**A.** 7.1%

**Q.** With `CCN(CC)CCNC(=O)c1ccc(C)c(OCc2ccccc2)c1[N+](=O)[O-]` as the compound, how does the growth inhibition read?
**A.** -19.6%

**Q.** For `CN(C)CCOC(=O)C(O)C1CCCCC1` (stereo not given), which growth inhibition is on record?
**A.** -19.9%

**Q.** Which growth inhibition does the source give for `CC(C)CC(C)Cc1ccncc1` (stereo not given) here?
**A.** -5%

**Q.** For `CN1CC2(CO)C(c3ccccn3)N(C)C(c3ccccn3)C(CO)(C1)C2O` (stereo not given), which growth inhibition is on record?
**A.** 10.8%

**Q.** With `Oc1ccc(N=Cc2ccc3ccccc3n2)cc1` as the compound, how does the growth inhibition read?
**A.** 4.2%

**Q.** For `CCCCCN(CCCCC)CC(O)c1cc(-c2ccccc2)nc2c(Cl)cc(Cl)cc12` (stereo not given), which growth inhibition is on record?
**A.** 39.1%

**Q.** With `CCOC(=O)C1C(c2cc(OC)c(OC)c(OC)c2)c2cc3c(cc2OC1(C)OC)OCO3` (stereo not given) as the compound, how does the growth inhibition read?
**A.** 19.1%

**Q.** With `C[CH2][GeH][CH2]C.C[CH2][Ge]([CH2]C)[CH2]C` as the compound, how does the growth inhibition read?
**A.** 94.8% (active)

**Q.** With `CCOC(=O)C12CC(COc3ccc([N+](=O)[O-])cc3)ON1OC(COc1ccc([N+](=O)[O-])cc1)C2` (stereo not given) as the compound, how does the growth inhibition read?
**A.** 28.1%

**Q.** For `CC1(c2ccccc2)OC1(C)c1ccccc1` (stereo not given), which growth inhibition is on record?
**A.** 28.8%

**Q.** Which growth inhibition does the source give for `CCNc1ccc(S(=O)(=O)O)cc1C(=O)O` here?
**A.** -4.6%

**Q.** With `CCC1([N+](=O)[O-])CC2C=CC1C2` (stereo not given) as the compound, how does the growth inhibition read?
**A.** -13.2%

**Q.** Which growth inhibition does the source give for `CN(C)C1C(CO)C(CO)C1(C)C` (stereo not given) here?
**A.** -7.55%
